Source: article PMC9574860, “Chemical Toolkit for PARK7: Potent, Selective, and High-Throughput” (Journal of Medicinal Chemistry, 2022)
Among all 7,900 compounds or so, about 400 (5.1%) showed an effect of 50% or more. This excerpt belongs to a sample that is enriched for strong results.

Each molecule was assayed against Parkinson's disease protein 7 (PARK7/DJ1) (human, UniProt Q99497) (assay: primary screen, percent inhibition; read as competition with a fluorescent probe by fluorescence polarization; higher = more effect of the substance). Conditions: 100 µM.
Chain of Parkinson's disease protein 7 (PARK7/DJ1) (Q99497 whole entry, looked up, the tested form may be a part): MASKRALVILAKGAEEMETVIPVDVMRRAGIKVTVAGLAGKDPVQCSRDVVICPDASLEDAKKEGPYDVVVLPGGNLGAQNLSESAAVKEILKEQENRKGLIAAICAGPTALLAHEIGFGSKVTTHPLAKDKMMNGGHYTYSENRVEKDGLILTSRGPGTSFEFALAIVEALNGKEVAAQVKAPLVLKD
In short: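 Fluorescence-polarization probe displacement (JYQ-107, 20 nM final, 2 h) after 2 h preincubation of PARK7 (0.2 μM final) with each fragment at 100 μM final. Read-out ex/em 480/520 nm; remaining activity derived from FP signal loss relative to reference controls.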

Going from `C=CC(=O)N1CCC(NC(=O)c2oc(C)cc2C)CC1` to `O=C(CCl)NC1CCN(C(=O)CCc2ccccc2)CC1`, the Inhibition % rises from 3.91% to 11.9%.

Going from `C=CC(=O)NC1CCc2nnc(CC)n2C1` (stereo not shown) to `C=CC(=O)Nc1c(C)nn(C)c1N1CCC1`, the Inhibition % rises from 7.66% to 87.1%.

First: O=C(CCl)c1ccc(N2CCOC2=O)cc1
Second: O=C(CCl)c1ccc(O)cc1
The Inhibition % of the first is lower: 24.5% for the first, 86.7% for the second.

Going from `O=C(CCl)NC(=O)c1ccc(Cl)cc1` to `O=C(CCl)c1ccc(Cl)cc1`, the Inhibition % rises from 19.6% to 75.6%.

First: O=C(CCl)c1ccc(O)cc1O
Second: O=C(CCl)c1cc(F)ccc1O
The Inhibition % of the first is higher: 81.9% for the first, 38.8% for the second.

Compared with `O=C(CCl)c1ccc(F)cc1F`, `O=C(CCl)c1ccc(F)cc1` is higher in Inhibition %: 18.5% for the first, 32.3% for the second.

Compared with `Cn1c(=O)oc2cc(C(=O)CCl)ccc21`, `O=C(CCl)c1ccc2[nH]c(=O)oc2c1` is higher in Inhibition %: 0.517% for the first, 2.68% for the second.

Going from `O=C(CCl)c1ccoc1` to `O=C(CCl)c1ccccc1`, the Inhibition % falls from 76.6% to 56.6%.

Going from `Cc1ccc(C(=O)CCl)cc1` to `CSc1ccc(C(=O)CCl)cc1`, the Inhibition % rises from 32.3% to 89.6%.

Compared with `C=CC(=O)NC1COCc2ccccc21` (stereo not shown), `C=CC(=O)N1CCOc2ccccc21` is lower in Inhibition %: 9.84% for the first, 9.1% for the second.

Going from `O=C(CN1C(=O)CCC1=O)c1ccccc1F` to `CN1C(=O)CCc2cc(C(=O)CCl)ccc21`, the Inhibition % rises from 9.1% to 19.5%.

Going from `CC1CC(N2CC=C(c3ccc(F)cc3)CC2)C(=O)O1` (stereo not shown) to `CNC(=O)Cn1nc(-c2ccc(F)cc2)oc1=O`, the Inhibition % rises from 5.18% to 16.9%.

Compared with `Cc1cccc(NC(=O)NC2C(=O)OCC2(C)C)n1` (stereo not shown), `CC1(C)C(=O)Nc2ccc(C(=O)CCl)cc21` is higher in Inhibition %: 7.98% for the first, 32.9% for the second.

First: N#CC(=Cc1ccc(-c2nc3ccccc3s2)o1)C(=O)O
Second: N#Cc1cc(C(=O)Nc2ccccc2)c(N)nc1S
The Inhibition % of the first is higher: 3.06% for the first, 1.51% for the second.

First: O=C(CCl)NCC(=O)c1ccccc1
Second: O=C(CCl)NNC(=O)c1ccccc1
The Inhibition % of the first is higher: 4.23% for the first, -3.2% for the second.

First: Cl.O=C(CCl)Nc1ccncc1
Second: Cl.O=C(CCl)c1ccncc1
The Inhibition % of the first is lower: 14.4% for the first, 95.3% for the second.

Compared with `O=C(CCl)c1ccc(O)c(O)c1`, `O=C(CCl)c1ccc2c(c1)COC2` is lower in Inhibition %: 75.1% for the first, 72.7% for the second.

Going from `O=C(CCl)c1ccc(C(F)(F)F)cc1` to `CN1Cc2cc(C(=O)CCl)ccc2NC1=O`, the Inhibition % falls from 12% to 11.5%.

Going from `CCN1CCN(c2oc(C3CC3)nc2C#N)CC1` to `Cc1nc(C#N)c(N2CCN(C(=O)CCl)CC2)o1`, the Inhibition % rises from 1.62% to 38.4%.

Going from `Cc1nccn1CC1CCCN1c1ccc(C#N)nc1` (stereo not shown) to `N#Cc1ncn(CCCOc2ccc(Cl)cc2)n1`, the Inhibition % rises from 0.293% to 9.73%.

Going from `C=CC(=O)N1CCN(C(=O)CC(F)(F)F)CC1` to `C=CC(=O)N1CCN(C(=O)c2cccc(Cl)c2)CC1`, the Inhibition % falls from 12.4% to 4.01%.

First: CC1CC(C)CC2(C1)NC(=O)N(CCC1OCCO1)C2=O (stereo not shown)
Second: O=C(NCc1ccccc1)N1CCCCC1C1OCCO1 (stereo not shown)
The Inhibition % of the first is lower: 2.2% for the first, 6.92% for the second.

Going from `C=C(C)Cn1c(C#N)nc(C)c1C` to `CCCNC(=O)C(C#N)=Cc1oc(C)nc1C`, the Inhibition % rises from 2.82% to 19.4%.

Going from `CC(=O)N1c2ccc(C(=O)CCl)cc2CC1C` (stereo not shown) to `CCC(=O)N1CCc2cc(C(=O)CCl)ccc21`, the Inhibition % falls from 5.96% to 3.43%.

First: O=C(CCl)c1ccns1
Second: CC(C)n1ccnc1C(=O)CCl
The Inhibition % of the first is higher: 95.1% for the first, 48.7% for the second.

Compared with `O=C(CCl)c1ccc2[nH]c(=O)[nH]c2c1`, `O=C(CCl)Nc1ccc2[nH]c(=O)[nH]c2c1` is lower in Inhibition %: 63.2% for the first, 34.3% for the second.

Going from `Cl.O=C(CCl)Nc1cccnn1` to `Cl.O=C(CCl)NCCc1cccc2cccnc12`, the Inhibition % rises from 26.1% to 30.3%.

Going from `N#Cc1ncn(Cc2c(F)cccc2Cl)n1` to `O=S(=O)(F)c1ccc(S(=O)(=O)Nc2ncccc2Cl)cc1`, the Inhibition % rises from 0.988% to 32.9%.

First: C=CC(=O)Nc1cnc2c(C)cccn12
Second: C=CC(=O)Nc1c(C)nn(CC)c1C
The Inhibition % of the first is higher: 8.53% for the first, 2.74% for the second.

Going from `Cc1nc(C)c(C(=O)CCl)o1` to `CS(=O)(=O)N1CCCc2cc(C(=O)CCl)ccc21`, the Inhibition % falls from 95.2% to 76.4%.

First: C=CC(=O)N1CCCCC1c1noc(C2CC2)n1 (stereo not shown)
Second: C=CC(=O)N1CCCc2c1nc[nH]c2=O
The Inhibition % of the first is higher: 29.3% for the first, 20.2% for the second.

First: COC[C@@H]1C[C@H](OC)CN1C(=O)c1c[nH]c(C#N)c1
Second: CS(=O)(=O)N1CCc2cc(C(=O)CCl)ccc21
The Inhibition % of the first is lower: 1.56% for the first, 36.2% for the second.

Going from `O=C(O)CN1C(=O)CSC1=O` to `O=C(O)CCN1C(=O)CSC1=O`, the Inhibition % falls from 17.6% to 13%.

Going from `Cl.NCCN1C(=O)CSC1=O` to `CN1C(=O)Cc2cc(C(=O)CCl)ccc21`, the Inhibition % rises from 75.6% to 83.4%.

First: CN(Cc1nc2ccccc2[nH]1)S(=O)(=O)C1=CCCCC1
Second: O=S(=O)(C=Cc1ccccc1)NC1CCCn2ncnc21 (stereo not shown)
The Inhibition % of the first is lower: 8.82% for the first, 12.3% for the second.

First: C=CC(=O)NC(CO)C1CCCO1 (stereo not shown)
Second: C=CC(=O)NCc1nc2c(s1)COCC2
The Inhibition % of the first is higher: 6.87% for the first, 5.36% for the second.

Compared with `O=C(CCl)NCC#Cc1ccccc1`, `CN(CC1COc2ccccc2O1)C(=O)CCl` (stereo not shown) is higher in Inhibition %: 1.08% for the first, 96.7% for the second.

Going from `C=CC(=O)N1CCCN(c2ccccn2)CC1` to `C=CC(=O)N1CCN(S(=O)(=O)CC)CC1`, the Inhibition % falls from 12.3% to 11.7%.

First: C=CC(=O)N(CC)C1CCS(=O)(=O)C1 (stereo not shown)
Second: C=CC(=O)N(C1CC1)C1CCS(=O)(=O)C1 (stereo not shown)
The Inhibition % of the first is lower: -4.06% for the first, 10.3% for the second.

First: OC1(C2CO2)CCCC1 (stereo not shown)
Second: C=CC(=O)NCC(=O)NC1(C)CCCCC1
The Inhibition % of the first is lower: 3.59% for the first, 13.6% for the second.

Compared with `Cc1nn(C)c(Cl)c1C=CC(=O)N1CCC(N)C1.Cl` (stereo not shown), `CN1CCN(C(=O)CCl)CC1.Cl` is lower in Inhibition %: 17.1% for the first, 1.98% for the second.

Going from `CCOC(=O)C1CCCN(C(=O)CCl)C1` (stereo not shown) to `NC(=O)C1CCCN(C(=O)CCl)C1` (stereo not shown), the Inhibition % falls from 74.4% to 35.5%.

Compared with `O=C(CCl)N1CCN(C(=O)CCl)CC1`, `CCOC(=O)N1CCN(C(=O)CCl)CC1` is higher in Inhibition %: 36.5% for the first, 67.8% for the second.

Going from `O=C(CCl)N1CCC(C(=O)N2CCCCCC2)CC1` to `O=C(CCl)N1CCC(C(=O)N2CCCCC2)CC1`, the Inhibition % rises from 15.1% to 18.3%.

Compared with `O=C(CCl)N1CCN(C(=O)C2CC2)CC1`, `CCOC(=O)C1CCN(C(=O)CCl)CC1` is lower in Inhibition %: 56.1% for the first, 19.7% for the second.

Going from `C=CC(=O)N1CCN(C)c2cc(F)ccc21` to `CCS(=O)(=O)N1CCc2cc(C(=O)CCl)ccc21`, the Inhibition % falls from 14.6% to 11.9%.

First: N#CCCN(C(=O)CCl)c1cccc(Cl)c1
Second: CCN(CC1COc2ccccc2O1)C(=O)CCl (stereo not shown)
The Inhibition % of the first is higher: 29.3% for the first, 21.2% for the second.

Going from `O=C1CCc2cc(OCCCl)ccc2N1` to `O=C1CCc2cc(C(=O)CCl)ccc2N1`, the Inhibition % rises from 6.21% to 52.8%.

Compared with `O=C1CCCc2cc(C(=O)CCl)ccc2N1`, `O=C1Cc2cc(C(=O)CCl)ccc2N1` is lower in Inhibition %: 86.5% for the first, 81.4% for the second.

Compared with `O=C1CCc2cc(C(=O)CCl)c(F)cc2N1`, `O=C1COc2ccc(C(=O)CCl)cc2N1` is higher in Inhibition %: 1.18% for the first, 8.16% for the second.

First: CC1C(=O)Nc2ccc(C(=O)CCl)cc21 (stereo not shown)
Second: O=C(CCl)c1cc2c3c(c1)CC(=O)N3CCC2
The Inhibition % of the first is higher: 85.9% for the first, 21.1% for the second.

First: C=CC(=O)Nc1ccc2c(c1)CCCC(=O)N2
Second: O=C(CCl)Nc1cccc(C(=O)N2CCSCC2)c1
The Inhibition % of the first is lower: 4.19% for the first, 6.3% for the second.

Going from `CC(C)Cc1nc(C#N)c(NCc2ccncc2)o1` to `COc1ccc(-c2ccncc2)cc1B(O)O`, the Inhibition % falls from 6.94% to 6.7%.

First: CC1(C)OB(c2ccc(N)nc2)OC1(C)C
Second: Cc1nn(C)c(NS(=O)(=O)C=Cc2ccccc2)c1C
The Inhibition % of the first is lower: 9.29% for the first, 11.2% for the second.

Compared with `N#CC(=Cc1cccs1)C(N)=O`, `Cc1csc2ccc(B(O)O)cc12` is lower in Inhibition %: 10.8% for the first, 5.69% for the second.

Compared with `C=CC(=O)Nc1c(C)nn(C(C)C)c1C`, `C=CC(=O)N(C)CC1COc2ccccc2O1` (stereo not shown) is higher in Inhibition %: 0.88% for the first, 3.26% for the second.

Going from `N#Cc1nc(C2CC2)n[nH]1` to `CCN(C(=O)Cn1c(S)nc2ccccc2c1=O)C1CC1`, the Inhibition % falls from 2.55% to 0.694%.

Compared with `O=S(=O)(F)c1cccc(S(=O)(=O)Nc2cccnc2O)c1`, `O=S(=O)(F)c1ccc(S(=O)(=O)Nc2cccnc2O)cc1` is lower in Inhibition %: 99.4% for the first, 8.42% for the second.

Going from `CCCc1nnc(NS(=O)(=O)c2ccc(S(=O)(=O)F)cc2)o1` to `CCCc1nnc(NS(=O)(=O)c2cccc(S(=O)(=O)F)c2)o1`, the Inhibition % rises from 49.9% to 98.8%.

Compared with `Cc1csc(NS(=O)(=O)c2cccc(S(=O)(=O)F)c2)n1`, `Cc1cscc1NS(=O)(=O)c1cccc(S(=O)(=O)F)c1` is higher in Inhibition %: 83.9% for the first, 98.1% for the second.

Compared with `Cc1nc(NS(=O)(=O)c2ccc(S(=O)(=O)F)cc2)no1`, `Cc1conc1NS(=O)(=O)c1ccc(S(=O)(=O)F)cc1` is higher in Inhibition %: 22.7% for the first, 27% for the second.

Going from `Cc1cnccc1NS(=O)(=O)c1ccc(S(=O)(=O)F)cc1` to `Cc1conc1NS(=O)(=O)c1cccc(S(=O)(=O)F)c1`, the Inhibition % rises from 18.9% to 99%.

Compared with `O=C(CCl)NCC(=O)N1CCCC1`, `O=C(CCl)NCc1ccc(N2CCOCC2)c(F)c1` is higher in Inhibition %: 2.12% for the first, 10.8% for the second.

`FC(F)(F)c1cccc(C2CO2)c1` (stereo not shown) was tested, and the Inhibition % was 2.09%.
